{"source": "PubChem BioAssay AID1347426", "about": "(Functional Genomics Laboratory (NCATS/FGL), 2020)", "note": "The campaign covered roughly 31,000 sequences. About 1,400 (4.5%) were called active. This excerpt belongs to a sample that is enriched for actives. Unmarked numbers belong to inactive results.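 How the source made its calls: active means median seed-adjusted z-score above 1 or below -1; inactive means the rest.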"}
{"experiment": "Novel Modifiers of Survival Motor Neuron (SMN) Protein: Gene Identification via Genome-wide siRNA Screen", "settings": "HEK293T SMN2-luciferase reporter, siRNA knockdown, 72 h; actives lie on both sides", "from_the_text": "Spinal muscular atrophy (SMA) is the most common neuromuscular autosomal recessive disorder and one of the leading genetic causes of infant death. SMA results from mutations inducing loss of function or deletion in the survival of motor neuron-1 gene (SMN1), leading to deficiency of the survival motor neuron (SMN) protein. Although a second nearly identical gene, SMN2, is retained in humans, its expression primarily produces an aberrantly spliced isoform that is largely unstable and quickly degraded. We performed a genome-wide RNAi screen using a cell-based reporter assay to identify genes and pathways that modulate SMN protein stability. The screen identified over 200 genes that led to the greatest increase or decrease in luciferase expression.\nUsing HEK293T cells stably expressing a luciferase reporter that combines the promoter and splicing based cassettes in tandem with the major portion of the native SMN2 cDNA with luciferase, we performed a genome-wide RNAi screen to identify modulators of SMN protein levels. Luciferase is expressed when full-length SMN protein is generated with luminescence signal proportional to SMN protein levels. Our luciferase-based reporter assay was used to screen Ambion Silencer Select Human Druggable Genome siRNA library (10418 genes, 3 unique siRNAs per gene) using lipid-based reverse transfection.\nBriefly, 1 pmol of each siRNA was spotted to a well of a 384-well plate (Corning, Corning, NY) and 20 microL of serum-free DMEM containing […] of Lipofectamine RNAiMax (Life Technologies, Carlsbad, CA) was then added to each well. Transfected cells were maintained at 37 degrees C in 5% CO2 for 72 hours, 20 microL of ONE-Glo Reagent (Promega) was added to wells for luciferase quantification. Raw luminescence reads were normalized to Ambion(R) Silencer(R) Negative Control #2 siRNA, then log10 transformed. A robust statistical measure of median absolute deviation (MAD) to standardize siRNA activities from each screen. Common Seed Analysis was used to help prioritize clean hits as opposed to those appearing to arise from seed based off-target effects. Candidate modulators were defined as the genes having a MAD score greater than 1.0 or less than -1.0."}
{"sequence": "GCACUUAUGCUGAUGAAGATT against ZNF398", "median seed-adjusted z-score": 0.119}
{"sequence": "GAACAGAUGUUUGAGACUUTT against GUCA1A", "median seed-adjusted z-score": 0.101}
{"sequence": "GAUUGACCUGCGUUACGAATT against ADCK2", "median seed-adjusted z-score": 0.0823}
{"sequence": "GCUUCAUUGAGUACGAGAATT against PUF60", "median seed-adjusted z-score": "2.26 (active)"}
{"sequence": "AGAUGAGGAGUGUCGUCAATT against KLK13", "median seed-adjusted z-score": 0.452}
{"sequence": "GCAUGAGUGCUAUCAGAUATT against PIPOX", "median seed-adjusted z-score": "1.06 (active)"}
{"sequence": "GCAUUGGAGGUGAUCCUUUTT against SUCLG1", "median seed-adjusted z-score": -0.63}
{"sequence": "CCCGGAGAAUUCUCAAUGATT against NENF", "median seed-adjusted z-score": -0.778}
{"sequence": "UGCUGUUCGUGGAUUUCAATT against CDX4", "median seed-adjusted z-score": 0.181}
{"sequence": "GGAAUGGAAUGAUCGGUGATT against GRIN2A", "median seed-adjusted z-score": 0.025}
{"sequence": "GCCUCACCGUCUAUGUACATT against CD200", "median seed-adjusted z-score": -0.0135}
{"sequence": "GCACUCAUGUCAUACUGAATT against LIPA", "median seed-adjusted z-score": 0.535}
{"sequence": "CAGACUUGCUUAAUAGUAATT against ZFP1", "median seed-adjusted z-score": 0.0391}
{"sequence": "UCUCCUUCUUCGGAACGAATT against SCAMP5", "median seed-adjusted z-score": -0.303}
{"sequence": "CUGGUACAGUGAUCGGGAATT against PCDH12", "median seed-adjusted z-score": 0.0177}
{"sequence": "CCGCUUCACAGGUAGUUAATT against NUP93", "median seed-adjusted z-score": "1.01 (active)"}
{"sequence": "GGUCAAUUCAGUGAAGAUATT against ARL8B", "median seed-adjusted z-score": -0.477}
{"sequence": "GGUCUUCAGUGAACAGUUUTT against ZNF562", "median seed-adjusted z-score": -0.0954}
{"sequence": "GCAUCGACAUGGUUUCCGATT against GABRB3", "median seed-adjusted z-score": 0.0757}
{"sequence": "CCUUAGGAAUGAAAUCGCUTT against SIPA1L1", "median seed-adjusted z-score": 0.0925}
{"sequence": "CCCUCUUCCUUAUCCUGCATT against PITPNM1", "median seed-adjusted z-score": -0.203}
{"sequence": "GCAGUUCCUAAAUUUCCGATT against SNX9", "median seed-adjusted z-score": 0.684}
{"sequence": "CAACUGUUCCAACAACAAUTT against HAVCR1", "median seed-adjusted z-score": -0.306}
{"sequence": "GAAACCAUCGGGAAGAUUUTT against VWA2", "median seed-adjusted z-score": 0.584}
{"sequence": "UGGACUUCGUGGUUCAGCATT against SULT1A1", "median seed-adjusted z-score": -0.26}
{"sequence": "CCAGCAAUGAGAAAAAUCUTT against HOXA2", "median seed-adjusted z-score": 0.335}
{"sequence": "GUUCAAUACUUGAACACGATT against FFAR2", "median seed-adjusted z-score": 0.146}
{"sequence": "CUGGAAUGGUUGUCUGGUATT against SERTAD1", "median seed-adjusted z-score": 0.376}
{"sequence": "CCAUUGUAGUCUCUCCUCUTT against RECQL5", "median seed-adjusted z-score": 0}
{"sequence": "GCCGAAUCCUGAAGAGACATT against QTRTD1", "median seed-adjusted z-score": 0.377}
{"sequence": "AGAAGACUCUGGUAAUGUATT against WHSC1", "median seed-adjusted z-score": "1.17 (active)"}
{"sequence": "GAGAAACCUUUAUUCGAUATT against GLULD1", "median seed-adjusted z-score": -0.332}
{"sequence": "GAGCUGAACUUGUCAUUCUTT against RANGAP1", "median seed-adjusted z-score": -0.0379}
{"sequence": "GCCCAUUACUUUACCACUUTT against METTL4", "median seed-adjusted z-score": 0.244}
{"sequence": "GCAGUAAUAUUUAUCUCUUTT against SUCNR1", "median seed-adjusted z-score": 0}
{"sequence": "CCAGACCUCAUGUCACAGATT against ZNF777", "median seed-adjusted z-score": 0.128}
{"sequence": "UAAUUGACCUGACCAGUUUTT against SLC30A8", "median seed-adjusted z-score": -0.767}
{"sequence": "GCAAUUACAGGCUAGUGAATT against AKAP9", "median seed-adjusted z-score": "-1.22 (active)"}
{"sequence": "GCAGUUGUCCAGUUACGAATT against RAD50", "median seed-adjusted z-score": 0.266}
{"sequence": "CCGCGAAUCCAUGACAAUATT against UGCG", "median seed-adjusted z-score": 0.492}
{"sequence": "GCUCCACCGAGAUUCCUGATT against TCEB1", "median seed-adjusted z-score": "1.08 (active)"}
{"sequence": "CCAUUGACAAUUCAACUUATT against ST8SIA1", "median seed-adjusted z-score": -0.25}
{"sequence": "CGAGCAUUCUCUCUUGAAATT against MED24", "median seed-adjusted z-score": "-2.3 (active)"}
{"sequence": "ACAUCUAUUUGUGACCUUATT against NHLH2", "median seed-adjusted z-score": 0}
{"sequence": "GGGAUAAGCUGAUAAAGGATT against NDUFS5", "median seed-adjusted z-score": "-1.35 (active)"}
{"sequence": "GGUUUCAACUGGACUUCUATT against MFSD5", "median seed-adjusted z-score": 0.205}
{"sequence": "GCAUGGAGCAGAUCGUGUUTT against ITPR3", "median seed-adjusted z-score": "-1.28 (active)"}
{"sequence": "AGUCCUCGGUGAUGCGUGATT against LMNB2", "median seed-adjusted z-score": -0.15}
{"sequence": "AUUCAUCUCAUAAACAAAATT against BATF2", "median seed-adjusted z-score": 0.714}
{"sequence": "GAAGAGUGCUUGAAAUUUUTT against GFRA1", "median seed-adjusted z-score": 0.125}
{"sequence": "GAGGUAAUCUGGGUGCACATT against PARK7", "median seed-adjusted z-score": -0.357}
{"sequence": "GCAAGUCGUGAAACUAUAATT against YEATS4", "median seed-adjusted z-score": 0.905}
{"sequence": "CAUAUAUGAUUGCAUCAAATT against ACTL6A", "median seed-adjusted z-score": "1.11 (active)"}
{"sequence": "GUAUCAUGCCCAUCUGAAATT against ZMAT4", "median seed-adjusted z-score": -0.0468}
{"sequence": "CAGUGGAUGUUAUUCCUCATT against RNF128", "median seed-adjusted z-score": -0.377}
{"sequence": "CAAGAAAACUGCGAAUAAATT against STX2", "median seed-adjusted z-score": 0.442}
{"sequence": "CUCCCUCGGUUAUAAAGAUTT against SLC4A5", "median seed-adjusted z-score": "1.3 (active)"}
{"sequence": "AGAUAUUUGUUAUCGCUGUTT against CNBP", "median seed-adjusted z-score": "-1.14 (active)"}
{"sequence": "UGAACUUGAUGAAGGAGAATT against S100A7L2", "median seed-adjusted z-score": 0.283}
{"sequence": "AGGUGUUCAUCGGCGUAAATT against GRHL3", "median seed-adjusted z-score": -0.0434}
{"sequence": "GGUAUACACUGAAUAUCCUTT against LCP1", "median seed-adjusted z-score": -0.386}
{"sequence": "UGAGAUCGCUGUCAUGUUATT against PSMD10", "median seed-adjusted z-score": 0.265}
{"sequence": "CCUUCUCAAUGGAUUCCAATT against VN1R1", "median seed-adjusted z-score": 0.531}
{"sequence": "AAAGUGGAUUGCACACAGATT against TGFB1I1", "median seed-adjusted z-score": 0.887}
{"sequence": "CAAGUAUGAUCAGCAAUGATT against ENG", "median seed-adjusted z-score": -0.254}
{"sequence": "CCAGCUGCCUACAAAGACATT against CLDN14", "median seed-adjusted z-score": -0.456}
{"sequence": "CCAACGAACAUGUACAACATT against CACNA2D3", "median seed-adjusted z-score": 0.198}
{"sequence": "GCCUCAAGGUUCACCUGAATT against PRDM1", "median seed-adjusted z-score": -0.16}
{"sequence": "GAUACUUUGCCGUCAAUUATT against CA5B", "median seed-adjusted z-score": 0.317}
